# In all, about 8,300 sequences were measured (“log2 fold change of degron read counts, EGFP-low vs EGFP+ sorted cells (limma voom), compound-induced degradation”: median about -1.1, highest 2% from about 3.2 on). The list comes from a sample in which the highest values are over-represented; it also holds similar and randomly drawn sequences.
# B1: 46F_47K_49P_50V_52G_53A_54N_55F_67L_, Q9UKT9 (peptide)
# chain: FKCPVCGANFTQKGNLLRHIKL
# B2: 46F_47F_49N_50V_52G_53A_54S_55F_67L_, Q9UKT9 (peptide)
# chain: FFCNVCGASFTQKGNLLRHIKL
# B3: 46F_47W_49N_50V_52G_53A_54T_55F_67L_, Q9UKT9 (peptide)
# chain: FWCNVCGATFTQKGNLLRHIKL
# B4: 46F_47V_49E_50I_52G_53H_54W_55F_67L_, Q9UKT9 (peptide)
# chain: FVCEICGHWFTQKGNLLRHIKL
# B5: 46F_47C_49N_50V_52G_53A_54I_55F_67L_, Q9UKT9 (peptide)
# chain: FCCNVCGAIFTQKGNLLRHIKL
# B6: 46F_47R_49D_50V_52G_53A_54K_55F_67L_, Q9UKT9 (peptide)
# chain: FRCDVCGAKFTQKGNLLRHIKL
# B7: 46F_47F_49E_50I_52G_53H_54Q_55F_67L_, Q9UKT9 (peptide)
# chain: FFCEICGHQFTQKGNLLRHIKL
# B8: 46F_47C_49P_50V_52G_53A_54Y_55F_67L_, Q9UKT9 (peptide)
# chain: FCCPVCGAYFTQKGNLLRHIKL
# B9: 46L_47Y_49E_50I_52G_53F_54S_55C_67L_, Q9UKT9 (peptide)
# chain: LYCEICGFSCTQKGNLLRHIKL
# B10: 46L_47K_49E_50I_52G_53F_54S_55C_67L_, Q9UKT9 (peptide)
# chain: LKCEICGFSCTQKGNLLRHIKL
# B11: 46L_47T_49E_50I_52G_53F_54S_55C_67L_, Q9UKT9 (peptide)
# chain: LTCEICGFSCTQKGNLLRHIKL
# B12: 46L_47I_49E_50I_52G_53F_54S_55C_67L_, Q9UKT9 (peptide)
# chain: LICEICGFSCTQKGNLLRHIKL
# B13: 46L_47M_49E_50I_52G_53F_54S_55C_67L_, Q9UKT9 (peptide)
# chain: LMCEICGFSCTQKGNLLRHIKL
# B14: 46L_47C_49E_50I_52G_53F_54S_55C_67L_, Q9UKT9 (peptide)
# chain: LCCEICGFSCTQKGNLLRHIKL
# B15: 46L_47F_49E_50I_52G_53F_54S_55C_67L_, Q9UKT9 (peptide)
# chain: LFCEICGFSCTQKGNLLRHIKL
# B16: 46F_47W_49E_50I_52G_53H_54W_55F_67L_, Q9UKT9 (peptide)
# chain: FWCEICGHWFTQKGNLLRHIKL
# B17: 46F_47V_49E_50I_52G_53A_54W_55F_67L_, Q9UKT9 (peptide)
# chain: FVCEICGAWFTQKGNLLRHIKL
# B18: 46F_47S_49N_50I_52G_53A_54S_55F_67L_, Q9UKT9 (peptide)
# chain: FSCNICGASFTQKGNLLRHIKL
# B19: 46F_47C_49P_50Q_52G_53A_54M_55F_67L_, Q9UKT9 (peptide)
# chain: FCCPQCGAMFTQKGNLLRHIKL
# B20: 46L_47Y_49N_50Q_52G_53F_54V_55C_67L_, Q9UKT9 (peptide)
# chain: LYCNQCGFVCTQKGNLLRHIKL
# B21: 46F_47H_49N_50Q_52G_53A_54V_55F_67L_, Q9UKT9 (peptide)
# chain: FHCNQCGAVFTQKGNLLRHIKL
# B22: 46F_47D_49N_50V_52G_53A_54T_55F_67L_, Q9UKT9 (peptide)
# chain: FDCNVCGATFTQKGNLLRHIKL
# B23: 46F_47E_49P_50I_52G_53H_54Y_55F_67L_, Q9UKT9 (peptide)
# chain: FECPICGHYFTQKGNLLRHIKL
# B24: 46F_47E_49D_50V_52G_53A_54W_55F_67L_, Q9UKT9 (peptide)
# chain: FECDVCGAWFTQKGNLLRHIKL
# B25: 46F_47E_49N_50I_52G_53A_54A_55F_67L_, Q9UKT9 (peptide)
# chain: FECNICGAAFTQKGNLLRHIKL
# B26: 46F_47W_49N_50I_52G_53A_54A_55F_67L_, Q9UKT9 (peptide)
# chain: FWCNICGAAFTQKGNLLRHIKL
# B27: 46F_47Y_49N_50I_52G_53A_54A_55F_67L_, Q9UKT9 (peptide)
# chain: FYCNICGAAFTQKGNLLRHIKL
# B28: 46F_47A_49N_50I_52G_53A_54A_55F_67L_, Q9UKT9 (peptide)
# chain: FACNICGAAFTQKGNLLRHIKL
# B29: 46F_47R_49N_50I_52G_53A_54A_55F_67L_, Q9UKT9 (peptide)
# chain: FRCNICGAAFTQKGNLLRHIKL
# B30: 46F_47Q_49N_50I_52G_53A_54A_55F_67L_, Q9UKT9 (peptide)
# chain: FQCNICGAAFTQKGNLLRHIKL
# Target: T1, CRBN, Q96SW2
# T1 chain: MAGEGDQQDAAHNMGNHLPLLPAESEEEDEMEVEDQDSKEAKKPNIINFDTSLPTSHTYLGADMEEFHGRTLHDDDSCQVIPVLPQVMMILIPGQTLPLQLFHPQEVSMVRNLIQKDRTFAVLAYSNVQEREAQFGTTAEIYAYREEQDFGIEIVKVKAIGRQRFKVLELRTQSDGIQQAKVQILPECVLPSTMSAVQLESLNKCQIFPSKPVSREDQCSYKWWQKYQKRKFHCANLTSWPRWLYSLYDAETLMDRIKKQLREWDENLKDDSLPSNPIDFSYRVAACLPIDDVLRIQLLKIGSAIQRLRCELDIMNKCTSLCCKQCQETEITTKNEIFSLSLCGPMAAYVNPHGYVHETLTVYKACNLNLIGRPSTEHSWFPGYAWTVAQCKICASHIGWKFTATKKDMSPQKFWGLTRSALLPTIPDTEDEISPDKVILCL
# Assay: log2 fold change of degron read counts, EGFP-low vs EGFP+ sorted cells (limma voom), compound-induced degradation; higher = more compound-induced degradation of the degron-EGFP fusion; degrons are variants of IKZF1/3 zinc finger 2; compound dose not given here
# Conditions: Jurkat, 18 h
# [1] = compound: compound 19 (5-tert-butyl-thalidomide)
# [2] = compound: compound 22 (5-morpholino-thalidomide)
# [3] = compound: compound 33 (diphenyl IMiD analogue)
# 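Further: pooled lentiviral library of zinc finger degron-EGFP fusions in mCherry-positive Jurkat cells, FACS-sorted after compound exposure, with degron abundance counted by next-generation sequencing.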
Sequence,log2 fold change of degron read counts [1],log2 fold change of degron read counts [2],log2 fold change of degron read counts [3],log2 fold change of degron read counts (compound: thalidomide)
B1,-1.23,-1.7,-1.75,-0.842
B2,0.714,1.8,0.537,-0.573
B3,-0.873,1.95,0.03,-1.73
B4,-4.05,-5.4,-3.27,-3.37
B5,-0.872,-0.605,1.29,-0.21
B6,-1.66,-1.94,-0.967,-0.732
B7,-2.47,-1.41,-2.03,-3.11
B8,0.773,0.428,1.38,0.899
B9,3.63,3.7,3.1,2.45
B10,1.07,-1.26,-1.41,0.762
B11,2.45,3.22,2.39,3.2
B12,1.33,3.02,2.39,3.24
B13,1.25,2.14,2.59,2.36
B14,2.55,2.37,1.93,2.56
B15,3.66,3.51,2.53,2.79
B16,-1.25,-1.77,-1.42,-1.28
B17,-1.2,-0.828,0.741,0.583
B18,1.66,1.77,1.15,0.544
B19,-1.18,-1.69,0.335,-0.935
B20,-0.977,-0.96,-1.36,-1.76
B21,-1.89,-2.19,-1.71,-2
B22,-1.91,-2.32,-1.24,-1.1
B23,-2.41,-2.69,-1.81,-1.2
B24,-3.45,-3.71,-2.2,-2.52
B25,0.374,-0.891,1.05,2.1
B26,2.29,3.32,1.66,0.348
B27,2.66,2.97,1.81,-0.259
B28,2.77,2.64,0.592,0.334
B29,1.09,1.5,1.96,1.32
B30,1.01,2.28,1.53,3.39
